# Screening results (PubChem)
# Shown are actives, neighbours in structure and some others; about 6.5% of the full set was active somewhere.
# VACV Venus inh = inhibitors of vaccinia virus (Venus reporter); Vaccinia virus Venus reporter expression, fluorescence; Potency, µM (series often up to 36.5 µM), for inactives: at the highest dose activity change, negative = inhibition, usual class: inhibitors; 330,000 tested, 0.46% active; calls by dose curve; tested in A549 cells; also: potency is read from the fitted curve at half-maximal effect; nearly all actives have a fitted effect of over 30% in size
# FMDV inh = antivirals against foot and mouth disease virus. FMDV antiviral cell-based qHTS. Potency, µM (doses to about 57.9 µM), for inactives: at the top dose activity change, negative = inhibition, most hits filed as inhibitors. 410,000 tested, 1.2% active. AID 1159524; calls by dose curve; tested in HEK293T cells; also: read-out not given here; potency is read from the fitted curve at half-maximal effect; nearly all actives have a fitted effect of over 45% in size
# MARV entry inh = blocks Marburg virus binding to or entry into cells | AID 540276 | 300,000 tested, 1.8% active | Potency, µM (top dose mostly 37.8 µM), inactives show at the highest dose activity change, negative = inhibition, usual class: inhibitors | Marburg virus pseudotyped entry inhibition, cell reporter; calls by dose curve; tested in HEK293 cells; also: potency is read from the fitted curve at half-maximal effect
# LASV entry inh = inhibitors of Lassa virus binding or cell entry; Lassa virus pseudotype entry inhibition, cell reporter; Potency, µM (top dose mostly 37.9 µM), for inactives: top-dose activity change, negative = inhibition, most hits filed as inhibitors; 300,000 tested, 1.2% active; AID 540256; calls by dose curve; tested in HEK293 cells; also: potency is read from the fitted curve at half-maximal effect; nearly all actives have a fitted effect of over 50% in size
# HCMV inh = human cytomegalovirus inhibition; AID 1259415; 410,000 tested, 4.5% active; HFF cells, HCMV-luciferase reporter, 72 h; stronger effect = lower value; activity change, negative = inhibition, % at 57.5 µM; in the data active = activity change below about -60%; inconclusive = no clear call, values can overlap the other calls; inactive = above about -39%
#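 Inhibition of viral replication was scored as loss of reporter luminescence in HFFs infected with HCMV-luciferase (MOI 1 PFU/cell) for 72 h; compounds tested at 2 doses, normalized to buffer and Salinomycin controls.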
# Vaccinia mCherry = vaccinia inhibition (mCherry reporter); Vaccinia virus mCherry reporter infection, fluorescence; Potency, µM (doses to about 36.5 µM), for the others: at the highest dose activity change, negative = inhibition, most hits filed as inhibitors; 310,000 tested, 0.63% active; AID 720579; calls by dose curve; tested in A549 cells; also: potency is read from the fitted curve at half-maximal effect; nearly all actives have a fitted effect of over 35% in size
# Starred values were filed as active, the others as inactive; i = inactive; ? = inconclusive; / = not tested or not shown; [ ] = dose if it differs, or a comment. % is scaled to controls: 0 for no effect and ±100 for the full control effect.
SMILES,VACV Venus inh,FMDV inh,MARV entry inh,LASV entry inh,HCMV inh,Vaccinia mCherry
Cc1ccc(N(O)C(C)(C)C)cc1,-1%,-11%,?,-17%[46.1 µM],-33,i
O=C1NC(=O)C(=Cc2ccc(-c3ccc(S(=O)(=O)N4CCOCC4)cc3)o2)C(=O)N1,-8%,?,/,/,19,i
CCCC=CC1C(=O)[C@@H]2O[C@H]2C2(OCC(CC)(CC)CO2)C1CO (stereo not given in full),/,/,-11%[14.2 µM],/,/,/
O=C(CSc1ccccc1)Nc1ccccc1C(=O)O,/,0%,18µM*,?,89,/
COc1ccccc1C(=O)Nc1nc(-c2ccc(S(=O)(=O)N3CCOCC3)cc2)cs1,/,3.2µM*,7.3µM*,3.7µM*,-95*,/
CCCCc1ccc(NC(=O)CSc2nc(=O)n(CCN(C)C)c3c2CCC3)cc1,14µM*,2%,?,?,-38,28µM*
COc1ccc(C2c3c(-c4ccccc4O)n[nH]c3C(=O)N2CCc2ccccc2)cc1 (stereo not given),-7%[7.34 µM],-25%,?,?,-67*,-3%[7.34 µM]
Cn1c(COc2ccc(F)cc2)nnc1SCC(=O)NC1CC1,-11%,-7%,1%,-3%,-17,-19%
CC(NC(=S)Nc1ccc(OC(F)F)c(Cl)c1)C(C)(C)C (stereo not given),?,-3%,?,?,?,-24%
COc1ccc(S(=O)(=O)Nc2ccc(Cc3ccncc3)cc2)cc1OC,-30%,-17%,1.4µM*,?,-65*,?
O=C(c1cc2ccccc2o1)N1CCN(S(=O)(=O)c2ccccc2)CC1,-13%,-8%,-11%,-29%,-24,-13%
Cc1nc(NCCc2ccccc2)c2oc3ccccc3c2n1,/,?,?,0%,-81*,/
CC(=O)c1ccccc1OCc1ccc(S(=O)(=O)Cc2ccccc2)cc1,/,?,/,/,-71*,/
c1ccc2c(c1)Nc1cc3ccccc3cc1S2,7%,33%,0%[46.1 µM],20%,6,-13%
CC(C)NC(=O)c1cn(C2CCCN(C(=O)c3cc4ccccc4oc3=O)C2)nn1 (stereo not given),-13%,-11%,/,/,/,-8%
Fc1ccccc1COc1ccc(/C=N/NC(=S)NCc2ccccc2)cc1,/,-10%,-4%,?,-17,/
Cc1ccccc1NC(=O)/C(=C/c1ccco1)c1ccccc1,-7%,0%,-23%,-7%,-104*,-25%
Cc1nn(C)c(C(=O)Nc2ccn(C34CC5CC(CC(C5)C3)C4)n2)c1[N+](=O)[O-],?,?,?,?,-62*,-14%
CCS(=O)(=O)c1ncc(N(Cc2ccccc2)Cc2ccco2)c(C(=O)Nc2cccc(Cl)c2C)n1,-10%,3%,?,-10%[46.1 µM],-30,-11%
CCn1ncc(C2=NOC(C(=O)NCc3ccc(Cl)cc3)C2)c1C (stereo not given),/,-28%,?,-23%,-81*,/
CCOc1ccc(/C(O)=C2/C(=O)C(=O)N(c3nc(C)c(C)s3)C2c2ccco2)cc1 (stereo not given),-12%,-1%,-10%,4%,-90*,/
CCN(Cc1ccc2c(c1)OCO2)C(=O)CSc1ncnc2sccc12,/,-6%,/,/,-3,/
Cc1cccc(N(C)C(=O)CCS(=O)(=O)c2cccc3nonc23)c1,-11%,-6%,4%,10%,-66*,-13%
COc1cc(C)ccc1OCCCn1c(-c2ccc(Cl)cc2)nc2ccccc2c1=O,2%,-9%,-1%[46.1 µM],-3%[46.1 µM],-23,-3%
CCCCCCCCCCCCCCCC[n+]1ccc(CC(O)c2c(C)[nH]c3ccccc23)c2ccccc21 (stereo not given),i,/,/,/,/,i
COc1ccc(-n2c(=O)cnc3cnc(N(C)C)nc32)cc1,/,-20%,/,/,/,/
O=C(COc1ccccc1F)Nc1ccc2c(c1)CCC2,-7%,32%,?,4%,85,-13%
